High-throughput results (PubChem BioAssay)
CHRM1 PAM = human M1 muscarinic receptor positive allosteric modulators, primary screen, CHO-K1 cells, Fluo-8 calcium fluorescence, 1536-well. CHO-K1 hM1, ACh EC20; 0% = ACh EC20, 100% = maximal ACh. 360,000 compounds, 0.088% hits. activation, % at 3 µM. Muscarinic acetylcholine receptor M1 (Homo sapiens), P11229; in the data active = activation above about 19%, passing the limit was not always enough
Target sequence (P11229 whole entry, looked up): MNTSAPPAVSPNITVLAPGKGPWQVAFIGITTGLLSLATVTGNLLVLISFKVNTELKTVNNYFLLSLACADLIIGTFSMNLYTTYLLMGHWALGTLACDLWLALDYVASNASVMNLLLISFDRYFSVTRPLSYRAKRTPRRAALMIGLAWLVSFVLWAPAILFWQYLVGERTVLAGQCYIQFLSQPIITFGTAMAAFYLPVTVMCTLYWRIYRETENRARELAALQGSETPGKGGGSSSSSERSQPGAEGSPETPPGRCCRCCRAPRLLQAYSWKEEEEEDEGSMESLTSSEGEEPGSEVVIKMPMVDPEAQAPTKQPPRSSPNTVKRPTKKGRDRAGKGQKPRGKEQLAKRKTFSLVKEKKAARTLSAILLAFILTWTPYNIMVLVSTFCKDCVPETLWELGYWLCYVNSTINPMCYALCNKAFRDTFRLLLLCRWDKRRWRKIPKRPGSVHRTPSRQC
CHRM1 antagonist = human M1 muscarinic receptor antagonists, primary screen, CHO-K1 cells, Fluo-8 calcium fluorescence, 1536-well; Muscarinic acetylcholine receptor M1 (Homo sapiens), P11229; AID 588852, 2011; CHO-K1 hM1, ACh EC80 antagonist; inhibition, % at 3 µM; 360,000 compounds, 1.3% hits;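 active = percent inhibition above its own plate's cutoff, namely the mean of that plate's compound wells plus 3 SD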;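 also: peak over basal fluorescence ratio during 140 s after agonist addition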
CHO-K1 Ca ag = counter-screen for M1 agonists: effect in parental CHO-K1 cells | Fluo-8 calcium fluorescence; scaled to maximal ATP response, vehicle zero | AID 602248, 2012 | 360,000 compounds, 0.48% hits | activation, % at 3 µM; in the data active = activation above about 15%;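 also: untransfected CHO-K1 host cells lacking M1 receptor as counterscreen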
CHO-K1 Ca antag = M1 antagonist counterscreen hit in parental CHO-K1 cells; ATP-induced calcium, Fluo-8 fluorescence; inhibition, % at 3 µM; 360,000 compounds, 0.6% hits;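 active = inhibition above a per-plate cutoff, the plate's mean sample inhibition plus 3 SD, cut at about 24% in these data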
CHRM1 agonist = human M1 muscarinic receptor agonists, primary screen, Fluo-8 calcium fluorescence, CHO-K1 cells, HTS; activation, % at 3 µM; CHO-K1 hM1, agonist mode; 0% DMSO, 100% acetylcholine EC100; 360,000 compounds, 0.33% hits; Muscarinic acetylcholine receptor M1 (Homo sapiens), P11229;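 active = activation above the run's mean compound activation plus 3 SD, cut at about 16% in these data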;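 also: peak over basal fluorescence ratio within a 140 s kinetic read after compound addition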
CHO-K1 Ca PAM = nonselective calcium activators in parental CHO-K1 cells, primary screen, counter-screen for M1 PAM project, cell-based, Fluo-8 calcium fluorescence, full deck, 1536-well | ATP EC20; 0% at ATP EC20, 100% at ATP max | activation, % at 3 µM | 360,000 compounds, 0.02% hits;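 active = activation above the run cutoff, the mean activation of all test compounds plus 3 SD, cut at about 40% in these data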;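 also: peak over basal fluorescence ratio in a 140 s read after ATP addition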
A number is an active result; - = inactive; . = not tested or not shown. Hits are enriched below; roughly 2.4% of the tested compounds scored in any of these assays.

SMILES	CHRM1 PAM	CHRM1 antagonist	CHO-K1 Ca ag	CHO-K1 Ca antag	CHRM1 agonist	CHO-K1 Ca PAM
Cc1noc(C)c1CSCC(=O)Nc1cccc(C(F)(F)F)c1	-	-	-	-	-	-
O=C1NC2c3c(Cl)sc(Cl)c3C(=O)C2O1 (stereo not given)	28	-	-	-	-	-
CCc1ccc(OCC(=O)Nc2ccncc2)cc1	-	-	16.8	-	-	-
COc1ccc(C(C(=O)NCC2CCCO2)N(Cc2cccs2)C(=O)c2snc(C(N)=O)c2N)cc1 (stereo not given)	-	22	-	-	-	-
Cc1ccc2c(c1)C(=O)C(=O)N2CCCOc1ccccc1C	-	-	-	-	-	-
O=C(Nc1ccc(N2CCOCC2)cc1)Nc1ccc2nc(-c3ccco3)c(-c3ccco3)nc2c1	-	33	-	-	-	-
Cc1ccc([N+](=O)[O-])c(OCCN2CCc3ccccc3C2)c1	-	-	-	-	-	-
Cc1ccc(-n2c(Cc3cccs3)nnc2SCC(=O)Nc2ccc(S(N)(=O)=O)cc2)cc1	-	-	-	25.1	-	-
CCC(=O)Nc1ccc2c(c1)nc(CCN1CCN(c3ccccc3)CC1)n2C	-	43	-	-	-	-
CC1=C(C#N)C(C(F)(F)F)(C(F)(F)F)N=C(c2ccco2)N1	-	-	16	-	-	-
O=C(CN1CCCC1)N1c2ccccc2Sc2ccc(Cl)cc21	-	99	-	-	-	-
COc1cccc(NC(=O)Cc2c(O)c3ccccc3[nH]c2=O)c1	-	-	-	25.0	-	-
C=C[C@H]1CN2CCC1C[C@H]2[C@H](O)c1ccnc2ccc(OC)cc12 (stereo not given in full)	-	-	-	-	-	-
COc1ccc(NC(=O)C2Cc3c(-c4ccc5c(c4)OCO5)ccnc3O2)cc1OC (stereo not given)	-	33	-	-	-	-
CCCCCCCCCn1c2c(c(=N)c3c1CCC3)CCCC2	-	49	-	38	-	-
CCc1ccccc1OC[C@@H](O)CN[C@H]1CCCc2ccccc21	-	-	-	25	-	-
CC(=O)Cc1c(C(=O)O)c(C)nn1-c1ccccc1	-	-	-	26	-	-
Cc1cc(C)cc(NS(=O)(=O)c2c(C)[nH]c(=O)[nH]c2=O)c1	-	-	-	27.1	-	-
OC(C#CCN1CCCC1)c1ccccc1 (stereo not given)	-	-	-	-	-	-
CCOc1ccc(S(=O)(=O)n2cc(F)c(=O)[nH]c2=O)cc1	-	-	-	24	-	-
CC1=C([N+](=O)[O-])C(c2ccc(Cl)cc2)NC(=O)N1 (stereo not given)	-	-	-	-	-	-
C=C1C2=C(C(=O)N1OC)[C@@H](O)[C@@](C)(O)[C@@H](CCCCC)O2	-	-	-	-	-	-
COCCn1c(SCC(=O)Nc2ccc3[nH]c(=O)[nH]c3c2)nc2ccccc21	-	38	-	-	-	-
C=CCC[C@@H](Cc1ccc(F)cc1)C(=O)OC[C@H](C)NC(=O)[C@@H](CC=C)CC(=O)N[C@@H](CO)Cc1ccccc1	-	-	-	-	-	-
CC1CCN(CC(O)CN2c3ccccc3Sc3ccccc32)CC1 (stereo not given)	-	-	25.5	-	-	-
SMILES	CHRM1 PAM	CHRM1 antagonist	CHO-K1 Ca ag	CHO-K1 Ca antag	CHRM1 agonist	CHO-K1 Ca PAM
c1ccc(CN2CCCC3(CCCN(Cc4nc(CC5CC5)no4)C3)C2)cc1 (stereo not given)	-	-	-	-	-	-
COc1ccc(C(c2nnnn2C2CCCCC2)N2CCN(C/C=C/c3ccccc3)CC2)cc1 (stereo not given)	-	87	-	-	-	-
CCOc1ccc(C(C)NC(=S)NCc2ccc(F)cc2)cc1 (stereo not given)	-	-	22.6	-	-	-
CN(C(=O)COC(=O)c1cc([N+](=O)[O-])ccc1Cl)c1ccccc1	-	-	-	-	-	-
CCN1/C(=C/c2ccc3cc(C)cc(C)c3[n+]2CC)Sc2cc(C)ccc21	-	54.8	21.3	40.3	17.9	-
CCCCCOc1ccc(C(=O)CCC(=O)N2CCCC2)cc1	-	22.3	-	-	-	-
CN(C)/C=N/c1nc2nccc(-c3cccc(Cl)c3)n2n1	-	-	21.3	-	-	-
OC(CN1CCN(Cc2ccccc2)CC1)c1ccc(F)cc1 (stereo not given)	-	-	-	-	-	-
COc1ccc2oc(=O)c(C(=O)NCc3ccc(F)cc3)cc2c1	-	-	15.6	-	-	-
O=[N+]([O-])c1cccc(COc2ccc(CN3CCCCC3)cc2)c1	-	86.7	-	-	-	-
O=C(NCc1cccs1)C1CCCN(S(=O)(=O)c2cccs2)C1 (stereo not given)	-	-	-	-	-	-
CCc1nc2c(OCC3COc4ccccc4O3)cccn2c1N(C)C(=O)c1ccccc1F (stereo not given)	-	-	-	-	-	-
CCCCNC(=S)N/N=C1\C(=O)c2cccc3cccc1c23	-	-	-	25	-	-
O=C1CCc2cc(NS(=O)(=O)c3cc(F)ccc3F)cc3c2N1CC3	-	-	-	-	-	-
O=C(NCCc1ccccc1F)C1CC(=O)N(c2ccc3c(c2)OCCO3)C1 (stereo not given)	-	-	-	-	-	-
Cc1ccc2c(C)c(C(=O)N(Cc3cccs3)C3CCS(=O)(=O)C3)oc2c1 (stereo not given)	24	-	-	-	-	-
C[N+](C)(C)C/C=C1/COCO1	-	96	-	-	91	-
COc1ccc(C(CNC(=O)c2ccccc2SC)N(C)C)cc1 (stereo not given)	-	-	-	-	-	-
COc1ccc(C)cc1-n1nnnc1SCc1nc(N)nc(N(C)C)n1	-	-	-	-	-	-
CCOC(=O)[C@]12CCC=C1N(Cc1cccc3ccccc13)C(=O)[C@H](CC(=O)N1CCCC1)C2	.	.	-	-	.	-
O=C(CN1CCC(N2CCCCC2)CC1)N1CCCc2ccccc21	-	-	-	-	-	-
O=C1C2CC=CCC2C(=O)N1c1ccc(NCCc2ccccc2)c([N+](=O)[O-])c1 (stereo not given)	-	-	-	-	-	-
CCN(CC)S(=O)(=O)c1cccc(C(=O)N/N=C/c2ccccc2OCC(=O)O)c1	-	-	-	-	-	-
CCOC(=O)c1ccc(NC(=O)N2CCN(c3ccccn3)CC2)cc1	-	-	-	-	-	-
O=C(NCc1ccc(Cl)c(Cl)c1)c1cc(C2CCCCN2C(=O)c2ccccc2)on1 (stereo not given)	-	-	-	-	-	-
c1ccc2c(c1)CCc1ccccc1C2=C1CCNCC1	-	100.2	-	-	-	-
